Bioassay records deposited in PubChem BioAssay by Sanford-Burnham Center for Chemical Genomics.
Sampled rows, rich in hits. Any-hit rate of the full collection: about 4%.
CF NFkB inh – cystic fibrosis NF-kB activation inhibition; hit rate 0.86% among 360,000; KKLEB NF-kB-GFP reporter, PAF-induced, GFP fluorescence overnight; inhibition, % at 5 µM;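 active = at least 50% inhibition at 5 µM, scaled per plate between neutral and stimulator controls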;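 note: PAF is a Pseudomonas aeruginosa culture filtrate used as stimulus; plate controls were PAF-stimulated DMSO wells for no effect and unstimulated DMSO wells for full effect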
HIF-2a block – inhibitors of HIF-2a; inhibition, % at 18.8 µM; AID 624352; hit rate 0.72% among 360,000; 786-0 RCC cells HIF-2a reporter, luciferase luminescence, overnight;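 active = inhibition of the luminescence signal of 40% or more relative to plate controls, in a single-dose primary screen at 18.75 µM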
KKLEB tox – counter-screen for CF NF-kB inhibitors: cytotoxicity | KKLEB CF airway cells viability, ATPlite luminescence, overnight; active compounds read low; cells stimulated with P. aeruginosa culture filtrate | activity change (cytotoxicity), % at 5 µM | hit rate 0.36% among 360,000;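 active = corrected activity change at or below -50% at 5 µM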
TWEAK-Fn14 inh – inhibitors of TWEAK-Fn14 interaction signaling. TWEAK-stimulated Fn14 reporter cells, luciferase luminescence, 8 h. inhibition, % at 10 µM. hit rate 2% among 360,000. AID 1159606; in the data active = inhibition above about 50%
TROY NFkB inh – blocks TROY-dependent signaling in reporter cells; hit rate 0.98% among 360,000; Q293 LMP1-TROYcd NF-kB luciferase reporter, 4 h; inhibition, % at 10 µM; AID 1347056;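 active = compounds whose plate-normalised and pattern-corrected inhibition of the luciferase reporter signal at the single screening dose is 50% or more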
Peg3 prom inh – Peg3 promoter activity inhibition. inhibition, % at 20 µM. AID 588405. HeLa PEG-Prom luciferase reporter, luminescence, overnight. hit rate 1.7% among 360,000;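 active = inhibition of at least 50% at 20 µM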
CF NFkB conf – confirmation of cystic fibrosis induced NF-kB inhibitors; shares compounds with CF NFkB inh; KKLEB CF airway cells, PAF-induced NF-kB-GFP fluorescence, overnight; inhibition, % at 5 µM; hit rate 64% among 1,300; AID 602472; in the data active = inhibition above about 40%;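 note: stimulus PAF is a Pseudomonas aeruginosa filtrate and not platelet activating factor; plate controls were DMSO wells with stimulus for no effect and unstimulated DMSO wells for full effect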
Mdm2-MdmX confirm – Mdm2/MdmX (human) interaction inhibition, confirmed | SaOS-2 split-luciferase Mdm2/MdmX complementation, luminescence | AID 504601 | shares compounds with HIF-2a block | inhibition, % at 8 µM | hit rate 99% among 740;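 active = mean inhibition of the luminescence signal across two replicates at or above 26 percent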
Target sequence (O15151 whole entry, looked up): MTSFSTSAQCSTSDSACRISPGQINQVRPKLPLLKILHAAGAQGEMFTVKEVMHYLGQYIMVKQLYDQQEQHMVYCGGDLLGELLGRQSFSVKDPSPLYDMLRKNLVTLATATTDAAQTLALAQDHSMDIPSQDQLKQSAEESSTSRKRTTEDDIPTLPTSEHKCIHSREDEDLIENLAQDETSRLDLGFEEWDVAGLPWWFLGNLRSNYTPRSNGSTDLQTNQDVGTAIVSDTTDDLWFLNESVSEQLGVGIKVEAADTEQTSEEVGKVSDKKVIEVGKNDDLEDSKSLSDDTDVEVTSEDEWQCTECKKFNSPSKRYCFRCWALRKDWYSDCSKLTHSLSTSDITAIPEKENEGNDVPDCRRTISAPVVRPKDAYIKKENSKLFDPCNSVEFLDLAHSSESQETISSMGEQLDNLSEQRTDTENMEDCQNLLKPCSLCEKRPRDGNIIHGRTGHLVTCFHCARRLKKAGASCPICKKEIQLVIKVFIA
Target sequence (Q00987 whole entry, looked up): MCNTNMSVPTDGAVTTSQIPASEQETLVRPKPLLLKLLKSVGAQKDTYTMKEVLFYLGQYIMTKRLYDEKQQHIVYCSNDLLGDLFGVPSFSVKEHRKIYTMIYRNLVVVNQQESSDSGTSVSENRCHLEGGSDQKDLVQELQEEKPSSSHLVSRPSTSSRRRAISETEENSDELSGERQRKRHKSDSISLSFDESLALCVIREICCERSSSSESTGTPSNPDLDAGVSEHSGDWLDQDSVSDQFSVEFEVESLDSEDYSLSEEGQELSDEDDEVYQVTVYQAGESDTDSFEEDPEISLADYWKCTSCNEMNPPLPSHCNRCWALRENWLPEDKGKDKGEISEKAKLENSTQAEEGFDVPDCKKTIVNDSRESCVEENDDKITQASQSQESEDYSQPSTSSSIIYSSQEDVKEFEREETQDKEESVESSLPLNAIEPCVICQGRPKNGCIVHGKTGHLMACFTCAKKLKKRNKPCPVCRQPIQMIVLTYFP
HIF-2a conf – HIF-2a inhibition, single concentration confirmation. shares compounds with HIF-2a block. 786-0 RCC cells, HIF-2a luciferase reporter luminescence, overnight. inhibition, % at 18.8 µM. hit rate 56% among 1,800;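 active = mean inhibition across four replicates of at least 40 percent at the single tested concentration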
HIF-1a cs – counter-screen for HIF-2a inhibitors: HIF-1a inhibition in MiaPaCa-2 cells. shares compounds with HIF-2a block. MiaPaCa-2 HIF-1a luciferase reporter, desferoxamine, overnight. inhibition, % at 18.8 µM. hit rate 72% among 1,800;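 active = mean inhibition of the reporter signal across four replicates at the single tested dose of 50% or more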
* marks the source's active call; other numbers are inactive results.

COc1ccc(-c2cc(=O)oc3c(C)c(O)ccc23)cc1 was read as CF NFkB inh 83.2*, HIF-2a block 16.7, KKLEB tox 15.3, TWEAK-Fn14 inh 71.7*, TROY NFkB inh 61.3*, Peg3 prom inh 39.8, CF NFkB conf 91.8* and Mdm2-MdmX confirm 92.0*.
COc1ccc(-c2csc3ncnc(NCCN4CCOCC4)c23)cc1 was read as CF NFkB inh 55.5*, HIF-2a block 32.6, KKLEB tox -17.0, TWEAK-Fn14 inh 45.4, TROY NFkB inh 43.1, Peg3 prom inh 30.5 and CF NFkB conf 81.6*.
Screening CCOC(=O)/C=C/C(=O)Nc1ccccc1-c1ccccc1NC(=O)/C=C/C(=O)OCC returned CF NFkB inh 56.3*, HIF-2a block 54.8*, KKLEB tox -3.8, TWEAK-Fn14 inh 57.5*, TROY NFkB inh -52.3, Peg3 prom inh 69.7*, CF NFkB conf -33.9, HIF-2a conf 14.2 and HIF-1a cs 44.9.
Screening COc1ccccc1C(=O)COC(=O)CN1C(=O)NC2(CCCC2)C1=O returned CF NFkB inh -4.8, HIF-2a block 15.8, KKLEB tox -2.8, TWEAK-Fn14 inh -8.3, TROY NFkB inh 18.0 and Peg3 prom inh 1.8.
Screening C[C@@H]1CN([C@H](C)CO)C(=O)CCCn2nncc2CO[C@@H]1CN(C)S(=O)(=O)c1ccc(C#N)cc1 returned CF NFkB inh 0.4, HIF-2a block 5.5, KKLEB tox -0.8, TWEAK-Fn14 inh -9.6, TROY NFkB inh -4.5 and Peg3 prom inh -11.9.
CC1=C(C(=O)OCc2ccc3c(c2)OCO3)C(c2cccc([N+](=O)[O-])c2)NC(=O)N1 (configuration not stated) was read as CF NFkB inh 74.1*, HIF-2a block 23.4, KKLEB tox -11.9, TWEAK-Fn14 inh 74.8*, TROY NFkB inh 49.1, Peg3 prom inh 41.1, CF NFkB conf 68.1* and Mdm2-MdmX confirm 74.0*.
`Cc1ccc(C(=O)CSc2nc3ccccc3c(=O)[nH]2)cc1` gave CF NFkB inh -8.0, HIF-2a block -62.4, KKLEB tox 6.9, TWEAK-Fn14 inh 19.1, TROY NFkB inh -26.2 and Peg3 prom inh -13.6.
C=CCOc1ccccc1C(=O)/C=C1/C(=O)Nc2ccccc21 was read as CF NFkB inh 92.3*, HIF-2a block 79.7*, KKLEB tox -48.6, TWEAK-Fn14 inh 23.8, TROY NFkB inh 20.4, Peg3 prom inh 75.6*, CF NFkB conf 36.9, HIF-2a conf 32.0 and HIF-1a cs 54.9*.
For COc1ccc(Cc2nc3ccc(C(=O)N4CCN(C)C(C)C4)cc3o2)cc1OC (configuration not stated) the results were CF NFkB inh 0.6, HIF-2a block -43.9, KKLEB tox -4.7, TWEAK-Fn14 inh 13.7, TROY NFkB inh 15.3 and Peg3 prom inh -24.2.
Screening COC(CN(C(=O)CCl)C(C(=O)NC1CCCCC1)c1ccccc1C)OC (configuration not stated) returned CF NFkB inh 54.5*, HIF-2a block 47.0*, KKLEB tox -40.6, TWEAK-Fn14 inh 40.9, TROY NFkB inh -3.4, Peg3 prom inh 64.5*, CF NFkB conf -6.1, HIF-2a conf 10.4 and HIF-1a cs 84.0*.
Screening NC(N)=NN=C(c1ccc(F)cc1)c1ccc(C(F)(F)F)cc1 returned CF NFkB inh 72.1*, HIF-2a block 41.4*, KKLEB tox -20.6, TWEAK-Fn14 inh 55.9*, TROY NFkB inh 17.2, Peg3 prom inh 98.6*, CF NFkB conf 80.8*, HIF-2a conf 33.7 and HIF-1a cs 86.5*.
`COc1ccc(-c2cc(=O)oc3cc(OC(=O)C4CCCCC4)c(Cl)cc23)cc1` gave CF NFkB inh 88.0*, HIF-2a block 16.4, KKLEB tox -15.8, TWEAK-Fn14 inh 83.5*, TROY NFkB inh 58.3*, Peg3 prom inh 15.5, CF NFkB conf 92.9* and Mdm2-MdmX confirm 91.2*.
For COCCN(C(=O)COC(=O)/C=C/c1ccc(Cl)c(Cl)c1)c1c(N)n(Cc2ccccc2)c(=O)[nH]c1=O the results were CF NFkB inh -4.6, HIF-2a block 11.5, KKLEB tox 2.2, TWEAK-Fn14 inh 6.0, TROY NFkB inh 3.8 and Peg3 prom inh 4.7.
For CCCCN1CC(N2CCN(Cc3ccccc3)CC2)CS1(=O)=O (configuration not stated) the results were CF NFkB inh 16.7, HIF-2a block 0.5, KKLEB tox -3.9, TWEAK-Fn14 inh 2.2, TROY NFkB inh -45.0 and Peg3 prom inh -13.2.
For O=C(NCc1ccc2c(c1)OCO2)c1nc(S(=O)(=O)Cc2ccccc2F)ncc1Cl the results were CF NFkB inh 86.2*, HIF-2a block 87.7*, KKLEB tox -1.7, TWEAK-Fn14 inh 78.9*, TROY NFkB inh 76.1*, Peg3 prom inh 105.5*, CF NFkB conf 41.7*, Mdm2-MdmX confirm 102.5*, HIF-2a conf 68.2* and HIF-1a cs 70.3*.
`O=C(O)c1cccc(-n2sc3ccccc3c2=O)c1` gave CF NFkB inh -1.3, HIF-2a block -0.6, KKLEB tox 10.0, TWEAK-Fn14 inh -9.7, TROY NFkB inh -15.2 and Peg3 prom inh -3.9.
COc1ccc(CCNc2nc(-c3cccnc3)nc3ccccc23)cc1OC was read as CF NFkB inh 58.4*, HIF-2a block -16.9, KKLEB tox -28.2, TWEAK-Fn14 inh 27.5, TROY NFkB inh 4.9, Peg3 prom inh 49.0 and CF NFkB conf 16.3.
For COc1ccccc1-c1sc2cc3c(cc2c1-c1ccc(OCCN2CCOCC2)cc1)OCO3 the results were CF NFkB inh -8.9, HIF-2a block 7.8, KKLEB tox 4.9, TWEAK-Fn14 inh 7.9, TROY NFkB inh 5.3 and Peg3 prom inh 11.4.
`Cc1ccc(OCC(=O)NCCNC(=O)c2ccncc2)cc1C` gave CF NFkB inh 4.3, HIF-2a block 9.1, KKLEB tox 10.5, TWEAK-Fn14 inh -15.6, TROY NFkB inh 4.7 and Peg3 prom inh -5.5.
For O=C(c1ccc(S(=O)(=O)c2ccc(F)cc2)c([N+](=O)[O-])c1)N1CCCCCC1 the results were CF NFkB inh 54.3*, HIF-2a block 52.9*, KKLEB tox -20.8, TWEAK-Fn14 inh 76.5*, TROY NFkB inh 42.9, Peg3 prom inh 17.7, CF NFkB conf 38.8, HIF-2a conf 3.3 and HIF-1a cs 49.1.
